# According to PubChem BioAssay AID652067 (The Scripps Research Institute Molecular Screening Center, 2013):
# In all, about 370,000 compounds went through this assay and about 5,400 (1.5%) were called active. The sample holds actives, similar compounds and a random draw of the others, so the mix is not that of the screen. Values without a mark were called inactive.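 How the source made its calls: active means activation above the mean of all tested compounds plus 3 SD (cut at about 5.5% in these data); inactive means the rest.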
# Test system: DAF-12 nuclear receptor (Haemonchus contortus)
# Assay: hcDAF-12 driven luciferase reporter activation – cell-based, luminescence, HEK293, lit1-tk-luc reporter, primary screen (AID 652067);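 further: 100% = response to 3 µM Δ7-dafachronic acid high control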
# Settings: HEK293 hcDAF-12 lit1-tk-luc reporter, at 6.8 µM, stronger effect = higher value, 0% DMSO, 100% Δ7-dafachronic acid
row,SMILES,activation
1,CC(CCN1CCC(C(O)(c2ccccc2)c2ccccc2)CC1)Oc1ccc(C(F)(F)F)cc1 (stereo not drawn),-0.22%
2,Cc1ccccc1Nc1nc(N)nc(CSc2nnc3ccccn23)n1,0.54%
3,Cc1ccc(C)c(NC(=O)CCS(=O)(=O)c2ccccc2)c1,-3.65%
4,Cc1ccc(S(=O)(=O)C(C#N)c2nc3ccccc3nc2N2CCCC2)cc1C (stereo not drawn),-0.94%
5,COC(=O)C1CN(CCc2ccccc2)CCS(=O)(=O)N1Cc1ccc(F)cc1 (stereo not drawn),1.33%
6,Cc1ccnc(Nc2nc3ccccc3s2)n1,9.2% (active)
7,COC(=O)C1CN(CCc2ccccc2)CCS(=O)(=O)N1Cc1cccc(Cl)c1 (stereo not drawn),-1.52%
8,Fc1ccc(CNc2nc3ccccc3n3nnnc23)cc1,5.66% (active)
9,Nc1[nH]c(/C=C2/CCCCC2n2[nH]c(=O)n(-c3ccccc3)c2=O)c(Cc2ccccc2)[n+]1Cc1ccccc1 (stereo not drawn),-2.89%
10,c1cncc(CNc2ccnc(-c3ccc4c(c3)OCO4)n2)c1,0.49%
11,CC(=O)N1C(=O)/C(=C2\SC(=S)N(NC(=O)c3ccc(O)cc3)C2=O)c2ccccc21,8.31% (active)
12,CC(Sc1ncnc2c1cnn2-c1ccccc1)C(=O)Nc1ccc(N2CCOCC2)cc1 (stereo not drawn),1.44%
13,COC(=O)c1cccc(Cn2ccc3ccc(-c4ccc5ccn(C(=O)C6CCCCC6)c5c4)cc32)c1,2.46%
14,C#CCOc1ccccc1/C=C1/C(=O)ON=C1C,6.39% (active)
15,Cc1ccc(-c2nc(C3CCCN(S(=O)(=O)c4ccc(Br)s4)C3)no2)cc1 (stereo not drawn),-1.74%
16,O=S1(=O)c2c(cccc2N2CC[C@H](O)C2)O[C@@H]2CCN1C2,-1.21%
17,COc1ccc(OC)c(NC(=O)c2cccc(S(=O)(=O)N3CCN(C(C)=O)CC3)c2)c1,0.25%
18,COC(=O)c1c(NC(=O)c2ccc(S(=O)(=O)N3CCOCC3)cc2)sc2c1CCN(C(C)C)C2,2.7%
19,O=C(Nc1cccc(Cl)c1)OC1CC2CC1[C@H]1CCCCN1[C@H]2Cc1ccccc1 (stereo partly drawn),-1.09%
20,O=C(CSCc1ccccc1)N1CCc2ccccc21,6.78% (active)
21,COc1ccc2c(C(C)c3ccc(N)cc3)cn(C)c2c1 (stereo not drawn),-0.33%
22,COc1cccc(NC(=O)N(C)C[C@@H]2OCc3cn(nn3)CCCC(=O)N([C@@H](C)CO)C[C@H]2C)c1,1.21%

row,SMILES,activation
1,O=C(CNC(=O)c1ccccc1)OC(C(=O)Nc1cc([N+](=O)[O-])ccc1F)c1ccccc1 (stereo not drawn),-1.31%
2,COc1cc2cc(CN(CCN3CCCC3)C(=O)Nc3ccccc3Cl)c(=O)[nH]c2cc1OC,-0.2%
3,COC(=O)[C@]12C[C@H](CC(=O)NCc3cccc(C(F)(F)F)c3)C(=O)N(Cc3ccc4c(c3)OCO4)C1=C[C@H](COCc1ccccc1)O[C@@H]2C,0.41%
4,Cc1cc(C)c(C=NNc2nc3c([nH]2)c(=O)n(C)c(=O)n3C)c(C)c1,1.11%
5,Cc1cccnc1NC(=O)Cn1c(=O)oc2ccccc21,6.75% (active)
6,CN(C)[C@H]1CCN(c2cccc3c2S(=O)(=O)N2CC[C@H](C2)O3)C1,1.72%
7,CCOC(=O)[C@]12CCCCC/C=C\1N(Cc1ccc(OC)cc1)C(=O)[C@H]2CC(=O)NCc1ccc(C)o1,-1.63%
8,CCN1CCN(C(=O)C2(NC(=O)Nc3cccc(F)c3)CCCCC2)CC1,-1.58%
9,CC(C)c1ccc(Nc2ncccc2C#N)cc1,5.74% (active)
10,COC(=O)C1[C@H]2SC(C)(C)C(C(=O)OC)N2C(=O)N1Cc1nc2ccccc2s1 (stereo partly drawn),0.45%
11,O=C(COC(=O)c1ccccn1)NNC(=O)c1ccc(Br)cc1,-2.22%
12,COc1cccc(N(C)C(=O)[C@@H](C)[C@@H](O)c2ccc3ccccc3c2)c1,-0.46%
13,Fc1ccccc1-c1cc2cc3c(cc2cn1)OCO3,5.75% (active)
14,O=C(NCc1ccc(Cl)cc1)C1CCCN(c2nc3ccccc3o2)C1 (stereo not drawn),-2.71%
15,CNc1nc(Nc2ccc(C)c(Cl)c2)nc(N)c1[N+](=O)[O-],10.8% (active)
16,O=C(c1ccncc1)N1CC[C@H]2[C@H](CCCN2Cc2ccc(F)cc2)C1,-1.38%
17,O=C(O)CCCC(=O)Nc1ccccc1-n1ccnc1,-1.24%
18,O=C(Cc1ccccc1)Nc1ccc(C(=O)Nc2ccccc2C(=O)O)cc1,0.4%
19,Cc1ccc(CSc2nnc(SCC(=O)NN=Cc3cc(Br)ccc3F)s2)cc1,-0.88%
20,COc1cc(CN2CC(C)CC(C)C2)cc([N+](=O)[O-])c1O (stereo not drawn),-3.15%
21,Cc1ccccc1NC(=O)COC(=O)c1ccc(Sc2ncn[nH]2)c([N+](=O)[O-])c1,0.06%
22,COC(=O)c1ccc(NC(=S)Nc2cccc(C)n2)cc1,1.84%

row,SMILES,activation
1,COC(=O)[C@H](CC(C)C)NS(=O)(=O)c1c(F)cccc1F,0.07%
2,COc1ccc(OC)c(-n2cc3c(=O)n(C)c(=O)n(C)c3c2)c1,-1.87%
3,O=C(O)CSCc1nc2ccccc2s1,5.6% (active)
4,COC(=O)C1=C(C)N(Cc2cccc(C(F)(F)F)c2)C(=NCc2cccc(C(F)(F)F)c2)NC1c1ccccc1C(F)(F)F (stereo not drawn),-2.22%
5,COc1ccc(NCc2nnc(SCc3ccccc3)n2-c2ccc(OC)cc2)cc1,-1.98%
6,Cc1nc(N)sc1-c1ccccc1,1.84%
7,Cc1ccc(C)c(CN2CCC(CNC(=O)C3CCCN(c4ncnc5c4nc4n5CCCCC4)C3)CC2)c1 (stereo not drawn),-1.74%
8,C[C@H](C(=O)N(C)c1ccccc1)[C@@H](O)c1ccc(Cl)cc1,-1.63%
9,Cc1ccccc1C(=O)N[C@H](C(=O)N1CCC[C@H]1C(=O)NCc1ccccc1)C(C)C,6.82% (active)
10,N[C@@H](Cc1ccccc1)C(=O)N1CCC[C@@H]1C(=O)N1CCC2CCN(S(=O)(=O)c3ccccc3)CC21 (stereo partly drawn),-1.99%
11,CCCOc1ccc(C(=O)NCCc2ccccc2)cc1,7.01% (active)
12,CN(CC(=O)Nc1ccc(Cl)cc1)CC(=O)Nc1cccc2ccccc12,-0.93%
13,CC(NC(=O)COC(=O)c1ccc2ccccc2n1)c1ccccc1 (stereo not drawn),2.13%
14,O=C(Nc1ncccc1O)c1ccc(C(=O)c2ccccc2)cc1,7.52% (active)
15,Cc1ccc(Cl)cc1NC(=O)C1CCCN(c2cnccn2)C1 (stereo not drawn),-1.45%
16,COC(=O)Nc1ccc(S(=O)(=O)N(C)CC(F)(F)C(F)F)cc1,-2.07%
17,CC(C)(C)c1ccc(C(=O)Nc2cc(Cl)c(Br)cc2C(=O)O)cc1,2.27%
18,CN(C)c1nc(N)nc(CSc2ccccn2)n1,0.13%
19,COc1cc(SC)ccc1C(=O)Nc1cc(C)ccn1,9.16% (active)
20,N#CC(=C1CCCC1)c1nc(-c2ccc(Cl)cc2)cs1,-0.23%
21,CCSc1ccccc1C(=O)Nc1ccc2c(c1)OCO2,3.08%
22,CCCCn1c(N)c(N(CC(C)C)C(=O)c2cccc(S(=O)(=O)N3CC(C)OC(C)C3)c2)c(=O)[nH]c1=O (stereo not drawn),6.01% (active)

row,SMILES,activation
1,O=C(Oc1ccc(-c2nc(-c3ccccn3)no2)cc1)c1ccccc1,0.86%
2,COC(=O)C1CN(CC(C)C)CCS(=O)(=O)N1Cc1ccc(C)cc1 (stereo not drawn),-1.58%
3,O=S(=O)(NC(=S)Nc1ccccc1)c1ccc(F)cc1,2.29%
4,COC(=O)[C@]12C[C@H](CC(=O)N3CCOCC3)C(=O)N(Cc3ccc(Cl)cc3Cl)C1=C[C@H](COCc1ccccc1)O[C@@H]2C,-3.03%
5,COc1ccc(N2CCN(CCNS(=O)(=O)c3ccc([N+](=O)[O-])cc3)CC2)cc1,-2.96%
6,CCCCCCCCN1C(=O)[C@@H](CC(=O)N2CCN(C(=O)OCC)CC2)C[C@@]2(C(=O)OC)C1=C[C@H](C1CCCC1)O[C@@H]2C,-0.68%
7,O=C(O)c1ccccc1-c1ccccc1C(=O)NCCc1ccccc1,-1.14%
8,C[C@H](O)[C@@H]1CN2CCc3ccc(-c4ccc5c(c4)OCO5)cc3[C@@H]2C[C@@H]1N(C)C(=O)C1CCCCC1,-0.66%
9,COc1ccc(CSc2nnc(-c3cccc(C)c3)n2C)cc1,-3.02%
10,C/C(=N\OC(=O)c1ccccc1)c1c(C)nc2cc(C)ccn12,-1.05%
11,CC(C)c1ccc(/C=C2\NC(=O)NC2=O)cc1,-2.26%
12,Cc1ccc(-n2c(SCC(=O)Nc3ccc4c(c3)OCO4)nnc2-c2ccccn2)cc1,-2.82%
13,O=C(Nc1ccccc1F)c1ccc(S(=O)(=O)N2CCCCCC2)cc1,-0.38%
14,O=C(N/N=C/c1cc([N+](=O)[O-])ccc1O)/C(=C\c1cccs1)NC(=O)c1ccccc1,2.67%
15,CC1CC(C)CN(CCC(=O)Nc2ccc3c(c2)CCC3)C1 (stereo not drawn),0.05%
16,CCC(CO)Nc1cccc2c1S(=O)(=O)N(Cc1cn(Cc3ccccc3C(F)(F)F)nn1)Cc1ccccc1O2 (stereo not drawn),-0.6%
17,COc1cccc(-c2nc(CS(=O)(=O)CC(=O)NCCc3ccc(OC)c(OC)c3)c(C)o2)c1,-1.4%
18,O=C(C(=O)N1CCC(CNS(=O)(=O)Cc2ccccc2)CC1)c1cc2ccccc2o1,-0.72%
19,COc1ccc(S[C@]2(C(=O)N(C)C)CC(=O)N(c3ccc(OC)cc3)[C@@H]2c2ccc(OC)cc2)cc1,-2.06%
20,Fc1ccc2cnc(-c3ccccc3)cc2c1,6.9% (active)
21,COc1ccc(-n2c(SCC(=O)Nc3ccc(C)c(Cl)c3)nc3ccccc3c2=O)cc1,-3.08%
22,O=C(CCCCCN1C(=O)C2C3C=CC(C3)C2C1=O)Nc1ccccn1 (stereo not drawn),2.04%
